Experimental data: PubChem BioAssay (Tox21)
Where “and” joins values, the source holds several entries; their conditions need not be identical. Equal values may be shown once. Results filed as inconclusive are left out. Calls of active or inactive are those of the source. Unless noted, calls follow the shape of the dose curve; as a rule, active = well fitted curve in the direction sought with a large enough effect in the repeat runs; inconclusive = weak or mixed curves; inactive = no such curve, though single readings can be large; an effect the other way counts as inactive or inconclusive.

Experiments:
[1] = qHTS assay to identify small molecule agonists of the hypoxia (HIF-1) signaling pathway (AID 1224846; active = well fitted activation curve with a large enough effect in the signal ratio in the repeat runs, not every such curve was filed as active; the % refers to the signal ratio)
How it was run: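 Hypoxia-pathway activation was scored as increased beta-lactamase from an HRE-controlled reporter in ME-180 cells; plated at 2,000 cells per well with 0.5% dialyzed FBS, they were exposed 17 hrs to compounds and then given CCF4-AM.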

[2] = qHTS assay to identify small molecule agonists of H2AX - cell viability counter screen (AID 1224847; calls by dose curve; also: nearly all actives have a fitted effect of over 30% in size; also: potency is read from the fitted curve at half-maximal effect)
How it was run: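 Quantitative HTS viability measurement: CHO-K1 wild-type cells in serum (10% FBS) medium, short 3 hr drug exposure at 37C with 0.76% DMSO, CellTiter-Glo luminescent detection.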

[3] = qHTS RealTime-Glo MT Cell Viability Assay in HepG2 cells - 24 hour (AID 1224867); also: nearly all actives have a fitted effect of over 50% in size; also: potency is read from the fitted curve at half-maximal effect
How it was run: (§1)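 HepG2 suspension premixed with RealTime-Glo reagents is plated at 600 cells per well and left 5 h at 37 C/5% CO2. Compounds in DMSO then go in, and bioluminescence reflecting viable cell number is recorded over 40 h.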

[4] = qHTS RealTime-Glo MT Cell Viability Assay in HEK293 cells - 32 hour (AID 1224868); also: nearly all actives have a fitted effect of over 50% in size; also: potency is read from the fitted curve at half-maximal effect
How it was run: (§2)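 Reads taken at 0, 8, 16, 24, 32 and 40 h from the same wells. HEK293 cells (600/well) carried RealTime-Glo reagents from seeding, with compound added after a 5 h settle at 37 C.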

[5] = A CellTox Green Cytotoxicity Assay to monitor cytotoxicity in HEK293 cells - 0 hour (AID 1224869); also: nearly all actives have a fitted effect of over 50% in size; also: potency is read from the fitted curve at half-maximal effect
How it was run: (§3)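 Seeding of HEK293 cells together with cytotoxicity dye preceded a 5 h incubation at 37 C/5% CO2. Test compounds in DMSO were then added and fluorescence monitored across 40 h.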

[6] = qHTS RealTime-Glo MT Cell Viability Assay in HepG2 cells - 40 hour (AID 1224870); also: nearly all actives have a fitted effect of over 50% in size; also: potency is read from the fitted curve at half-maximal effect
How it was run: (§4)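 HepG2 cells (600/well) mixed with RealTime-Glo MT reagent, settled 5 h at 37 C/5% CO2 before compound addition. Nonlytic NanoLuc luminescence from viable-cell prosubstrate reduction read repeatedly during 40 h treatment at 37 C.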

[7] = A CellTox Green Cytotoxicity Assay to monitor cytotoxicity in HEK293 cells - 40 hour (AID 1224871); also: nearly all actives have a fitted effect of over 45% in size; also: potency is read from the fitted curve at half-maximal effect
How it was run: as §3

[8] = qHTS RealTime-Glo MT Cell Viability Assay in HEK293 cells - 16 hour (AID 1224872); also: nearly all actives have a fitted effect of over 50% in size; also: potency is read from the fitted curve at half-maximal effect
How it was run: as §2

[9] = qHTS RealTime-Glo MT Cell Viability Assay in HepG2 cells - 8 hour (AID 1224873); also: nearly all actives have a fitted effect of over 55% in size; also: potency is read from the fitted curve at half-maximal effect
How it was run: as §4

[10] = qHTS RealTime-Glo MT Cell Viability Assay in HEK293 cells - 40 hour (AID 1224874); settings: RealTime-Glo luminescence; max response: stronger effect = lower value; also: nearly all actives have a fitted effect of over 50% in size; also: potency is read from the fitted curve at half-maximal effect
How it was run: (§5)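 Tox21 screen in HEK293 using RealTime-Glo MT chemistry, with cells and reagent co-dispensed. Luminescence proportional to viable cell number was captured at intervals during 40 h compound exposure at 37 C.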

[11] = A CellTox Green Cytotoxicity Assay to monitor cytotoxicity in HEK293 cells - 24 hour (AID 1224875); also: nearly all actives have a fitted effect of over 45% in size; also: potency is read from the fitted curve at half-maximal effect
How it was run: as §3

[12] = A CellTox Green Cytotoxicity Assay to monitor cytotoxicity in HepG2 cells - 16 hour (AID 1224876); also: nearly all actives have a fitted effect of over 45% in size; also: potency is read from the fitted curve at half-maximal effect
How it was run: (§6)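 Nonlytic assay: viable cells exclude the dye, so fluorescence scales with cell death. HepG2 at 600 cells/well, compounds added after 5 h, signal read across 40 h.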

[13] = qHTS RealTime-Glo MT Cell Viability Assay in HepG2 cells - 32 hour (AID 1224877); also: nearly all actives have a fitted effect of over 55% in size; also: potency is read from the fitted curve at half-maximal effect
How it was run: as §1

[14] = A CellTox Green Cytotoxicity Assay to monitor cytotoxicity in HepG2 cells - 24 hour (AID 1224878); also: nearly all actives have a fitted effect of over 45% in size; also: potency is read from the fitted curve at half-maximal effect
How it was run: as §6

[15] = A CellTox Green Cytotoxicity Assay to monitor cytotoxicity in HepG2 cells - 40 hour (AID 1224879); also: nearly all actives have a fitted effect of over 40% in size; also: potency is read from the fitted curve at half-maximal effect
How it was run: as §6

[16] = qHTS RealTime-Glo MT Cell Viability Assay in HEK293 cells - 0 hour (AID 1224880)
How it was run: as §5

[17] = A CellTox Green Cytotoxicity Assay to monitor cytotoxicity in HEK293 cells - 32 hour (AID 1224881); also: nearly all actives have a fitted effect of over 40% in size; also: potency is read from the fitted curve at half-maximal effect
How it was run: as §3

[18] = qHTS assay to identify small molecule agonists of H2AX (AID 1224845; active = well fitted activation curve with a large enough effect in the signal ratio in the repeat runs, not every such curve was filed as active; the % refers to the signal ratio; also: potency is read from the fitted curve at half-maximal effect)
How it was run: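 Wild-type CHO-K1 cells, plated overnight, exposed 3hr at 37C to 15 concentrations (0.76% DMSO final). Lysed, then HTRF anti-pH2AX (S139) cryptate and anti-H2AX-d2 antibodies, 24 hr room temperature; 665/620 nm emission read.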

[19] = qHTS assay to identify small molecule agonists of the estrogen related receptor (ERR) signaling pathway from Tox21 library (AID 1224849; calls by dose curve; also: nearly all actives have a fitted effect of over 15% in size); settings: ERR reporter cell line, ONE-Glo luciferase, 18 h; at 92.4 µM (top of the series) unless noted
How it was run: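 Six hours post-seeding at 37 C/5% CO2, ERR cells receive DMSO-solubilised compounds; after 18 h at 37 C, ONE-Glo reagent is applied and luminescence recorded.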

[20] = qHTS assay to identify small molecule antagonists of the estrogen related receptor (ERR) signaling pathway from Tox21 library (AID 1224848); also: nearly all actives have a fitted effect of over 50% in size; also: potency is read from the fitted curve at half-maximal effect
How it was run: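 Luminescent reporter read-out (ONE-Glo) from NTP's ERR cell line after 18 h treatment at 37 C with DMSO-dissolved Tox21 compounds; cells pre-plated 6 h beforehand at 2,000 per well.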
% is scaled to controls: 0 for no effect and ±100 for the full control effect.

C=CC(C)(CCC=C(C)C)OC(=O)/C=C/c1ccccc1 (configuration not stated)
active: Potency [5] 38.9 µM | Potency [7] 38.9 µM | Potency [11] 27.5 µM | Potency [12] 27.5 µM | Potency [14] 38.9 µM | Potency [15] 43.6 µM | Potency [17] 38.9 µM
inactive: outcome [1] | Potency [2] | Potency [3] | Potency [4] | Potency [6] | Potency [8] | Potency [9] | max response [10] -2.78% | Potency [13] | Potency [16]

CCCCNc1c(C(=O)OCC)c(C)nc2c1cnn2CC
active: Potency [4] 21.3 µM
inactive: Potency [18] | Potency [3] | Potency [5] | Potency [6] | Potency [7] | Potency [9] | Potency [11] | Potency [12] | Potency [13] | Potency [14] | Potency [16] | Potency [17]

CCCCCCC(C)OC(=O)COc1nc(F)c(Cl)c(N)c1Cl (configuration not stated)
inactive: outcome [1] | activity change, positive = activation [19] -16.7% | Potency [3] | Potency [4] | Potency [5] | Potency [6] | Potency [7] | Potency [8] | Potency [9] | max response [10] -20.4% | Potency [11] | Potency [13] | Potency [16]
active: Potency [2] 113 µM

CC(C(O)c1ccccc1)N(C)CCOC(c1ccccc1)c1ccccc1 (configuration not stated)
active: Potency [20] 23.7 µM | Potency [4] 23.9 µM | Potency [7] 26.8 µM | Potency [8] 21.3 µM | Potency [10] 23.9 µM | Potency [12] 23.9 µM | Potency [14] 26.8 µM | Potency [17] 26.8 µM
inactive: outcome [1] | activity change, positive = activation [19] -45.6% [at 42.5 µM] | Potency [5] | Potency [16]

CCCCCCCCCCCCOC(=O)c1cc(O)c(O)c(O)c1
active: Potency [18] 11.3 µM | Potency [3] 54.7 µM and 49 µM | Potency [4] 3.87 µM and 3.47 µM | Potency [6] 54.9 µM | Potency [7] 34.5 µM and 49 µM | Potency [8] 6.89 µM and 5.49 µM | Potency [9] 48.8 µM and 43.6 µM | Potency [10] 3.45 µM and 3.47 µM | Potency [12] 48.8 µM and 38.9 µM | Potency [13] 54.7 µM and 49 µM | Potency [14] 48.8 µM and 49 µM | Potency [17] 48.8 µM and 49 µM
inactive: Potency [5] | Potency [16]

Cc1occc1SSc1ccoc1C
inactive: outcome [1] | Potency [2] | Potency [4] | Potency [5] | Potency [6] | Potency [8] | Potency [9] | max response [10] -28.3% | Potency [13] | Potency [16]
active: Potency [7] 54.9 µM

CCCCCCCCCCCC(=O)N(CC)CC
inactive: Potency [18] | Potency [3] | Potency [4] | Potency [5] | Potency [6] | Potency [7] | Potency [8] | Potency [9] | max response [10] -24.4% | Potency [11] | Potency [12] | Potency [13] | Potency [14] | Potency [15] | Potency [17]

C=CC(=O)OCCC#N
active: activity change, positive = activation [19] 47%
inactive: outcome [1] | Potency [20] | Potency [3] | Potency [5] | Potency [6] | Potency [8] | Potency [9] | Potency [11] | Potency [12] | Potency [13] | Potency [14] | Potency [15] | Potency [16] | Potency [17]

c1ccc(Sc2ccccc2)cc1
inactive: outcome [1] | Potency [3] | Potency [5] | Potency [6] | Potency [7] | Potency [8] | Potency [9] | max response [10] 1.6% | Potency [11] | Potency [12] | Potency [13] | Potency [14] | Potency [16] | Potency [17]

O=C1OC(=O)c2cccc3cccc1c23
inactive: outcome [1] | Potency [20] | activity change, positive = activation [19] -2.65% | Potency [3] | Potency [4] | Potency [5] | Potency [6] | Potency [7] | Potency [8] | Potency [9] | max response [10] -9.96% | Potency [11] | Potency [12] | Potency [13] | Potency [14] | Potency [15] | Potency [16]

O=C1Nc2ccc(Cl)cc2[C@@](C#CC2CC2)(C(F)(F)F)O1
inactive: Potency [18] | Potency [5] | Potency [6] | Potency [16]
active: Potency [4] 23.9 µM | Potency [8] 21.3 µM | Potency [10] 23.9 µM

O=C(O)Cc1ccc(OCCNC[C@H](O)c2ccccc2)cc1
inactive: outcome [1] | Potency [2] | Potency [3] | Potency [4] | Potency [5] | Potency [7] | Potency [8] | Potency [9] | max response [10] 6.67% | Potency [11] | Potency [12] | Potency [13] | Potency [14] | Potency [15] | Potency [17]

CCCSS/C(CCO)=C(\C)N(C=O)Cc1cnc(C)nc1N
inactive: outcome [1] | Potency [5] | Potency [7] | Potency [9] | Potency [11] | Potency [12] | Potency [14] | Potency [16] | Potency [17]

CN(C)CCCN1c2ccccc2Sc2ccc(C(F)(F)F)cc21
active: Potency [7] 26.8 µM | Potency [8] 19 µM | Potency [12] 23.9 µM | Potency [14] 23.9 µM | Potency [15] 23.9 µM | Potency [17] 23.9 µM
inactive: outcome [1] | Potency [2] | Potency [5]
